Experimental data published in PubChem BioAssay (NCATS).
Inconclusive results are not listed. Where a call stands in place of a potency, no number is given. Active and inactive are the calls of the source. The call rests on the fitted dose curve; in most records, active means well fitted inhibition curve with a large enough effect; inconclusive means small, poorly fitted or top-dose-only effect; inactive means no such curve, though single readings can be large or run the other way.

test: qHTS for Inhibitors of ATXN expression: Validation (AID 588378); conditions: cell-based ATXN2 expression reporter assay, luminescence; series mostly up to 57.1 µM; further: nearly all actives have a fitted effect of over 75% in size
Procedure, shortened: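 After a 2 h attachment and 24 h compound incubation, HEK293-ATXN2-FFLuc wells are read for fluorescence at 405 nm excitation/525 nm emission as a viability measure, then for Bright-Glo luminescence reflecting ATXN2 expression.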

SMILES	Potency
Nc1nc(N)c(N=O)c(OCC2CCCCC2)n1	inactive
O=C1c2ccccc2-c2n[nH]c3cccc1c23	inactive
CCOC(=O)C(C)Oc1cccc2c(=O)n(CC(=O)Nc3ccc4c(c3)OCCO4)ccc12 (stereo not drawn)	inactive
